# EPAC1 agonist = EPAC1 (human) agonism. 360,000 compounds, 0.073% hits. Potency, µM (highest dose often 154 µM), inactives show at the highest dose activation, usual class: activators. EPAC1 agonist qHTS, biochemical assay; response scale: 100% = response to 6.5 mM cAMP. AID 720707; note: nearly all actives have a fitted effect of over 60% in size
#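 Nucleotide exchange by EPAC1 (100 nM) on Rap1B–BODIPY-GDP (250 nM) in the presence of 50 uM GDP is tracked fluorescently at 480/540 nm over 30 min. Signals are normalized to a 6.5 mM cAMP control.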
# EPAC2 ag = agonists of human EPAC2 (RAPGEF4); Potency, µM (doses to about 154 µM), for inactives: top-dose activation, most hits filed as activators; Q8WZA2; 360,000 compounds, 0.079% hits; EPAC2 activation, biochemical qHTS; response scale: 100% = 6.5 mM cAMP response; AID 720711; note: nearly all actives have a fitted effect of over 50% in size
#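 Setup: EPAC2 100 nM, labeled Rap1B complex 250 nM, free GDP 50 uM. Compound titrations pinned in, brief spin, 5 min room temperature incubation. Kinetic fluorescence read over 30 min, normalized to 6.5 mM cAMP.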
# Rango complex inh = inhibitors of Rango-importin beta complex formation; Rango CFP/YFP FRET sensor + importin beta, 45 min; Potency, µM (titrated, usually from 92.2 µM), for the others: top-dose inhibition of complex formation; 340,000 compounds, 0.031% hits; AID 540263; calls by dose curve;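 note: 0% = DMSO wells and 100% = buffer wells lacking importin beta; nearly all actives have a fitted effect of over 15% in size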
#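 FRET biosensor Rango (snurportin 1 IBB between N-terminal EYFP and C-terminal Cerulean), 50 nM in PBS/1 mM DTT/0.02% Tween-20/0.1% BSA, preincubated 5 min RT with compound; 0.125 microM importin beta added, 45 min RT, CFP/YFP FRET ratio read.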
# EPAC2 antag = blocks human EPAC2 exchange factor | Q8WZA2 | EPAC2 GEF exchange of Rap1B-BODIPY-GDP, fluorescence | Potency, µM (series often up to 114 µM), for the others: at the top dose activity, negative = inhibition, usual class: inhibitors | 360,000 compounds, 0.18% hits; note: % is set by controls: 0 for no effect and ±100 for the full control effect; nearly all actives have a fitted effect of over 45% in size
# EPAC1 antag = EPAC1 (human) antagonism. 360,000 compounds, 0.14% hits. O95398. EPAC1 GEF assay, Rap1b-BODIPY-GDP exchange fluorescence. Potency, µM (highest dose often 115 µM), without a hit: top-dose activity change, negative = inhibition, most hits filed as inhibitors;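 note: plate controls were vehicle for no effect and positive control for full effect; nearly all actives have a fitted effect of over 50% in size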
# Rango release inh = inhibitors of RanGTP-induced Rango-importin beta complex dissociation | Biochemical FRET Rango-importin beta, RanGTP-induced dissociation | Potency, µM (top dose mostly 46.1 µM), for the others: top-dose activity change, negative = inhibition | 340,000 compounds, 0.071% hits | AID 540253; calls by dose curve; note: % of control where 0% means no effect; nearly all actives have a fitted effect of over 45% in size
#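 Rango/importin beta premix (0.1/0.25 uM final), PBS + 1 mM DTT + 0.02% Tween-20 + 0.1% BSA; cpd 5 min RT; FRET pre-read; + RanGTP-RCC1 (0.6 uM Ran, 2 mM GTP, 0.2 uM RCC1); 45 min RT; FRET post-read, ex 430, em 486/530 nm.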
# * hit, by the source's call; u = inconclusive. Compounds with a hit are over-represented: about 0.48% of the library has one in this group of screens. Unless noted, calls come from the whole dose curve; as a rule, active = well fitted curve in the direction sought with a large enough effect; inconclusive = small, poorly fitted or top-dose-only effect, or another doubt; inactive = no such curve, though single readings can be large; an effect the other way counts as inactive or inconclusive. Potency is the fitted concentration of half-maximal effect.
SMILES,EPAC1 agonist,EPAC2 ag,Rango complex inh,EPAC2 antag,EPAC1 antag,Rango release inh
O=C1NCCN(Cc2cccc(Oc3ccccc3)c2)C1CC(=O)N1CCCCC1 (stereo unspecified),11%,4%,u,6%,9%,-29%
Cc1ccccc1N1C(=O)NC(=O)/C(=C\c2ccc3c(c2)CCCN3Cc2ccccc2)C1=O,12%,-3%,u,-5%,35µM*,u
O=c1nc(/C=C/c2ccc(Cl)cc2Cl)cc(C(F)(F)F)[nH]1,-20%,-2%,-4%,56µM*,u,u
Cc1cc(C(=O)Nc2ccc(CC(=O)O)cc2)c(C)o1,8%,13%,0%,2%,15%,u
Brc1ccc(Oc2ccc(Br)cc2Br)c(Br)c1,-15%,11%,-1%,u,4%,26µM*
N#CC(C#N)=Cc1ccc(N2CCOCC2)cc1,-1%,-12%,u,6%,-6%,u
CCOc1ccccc1N=Cc1c(O)n(C)c(=O)n(C)c1=O,-1%,3%,-1%,7%,9%,u
O=P(Nc1cccc(F)c1)(Oc1ccccc1F)Oc1ccccc1F,14%,23%,-1%,35µM*,u,20%
Cc1cc(C=C(C#N)C#N)ccc1N1CCCC1,u,100µM*,u,7%,2%,u
CCOP(=S)(OCC)Oc1cc(C)oc(=O)c1,-4%,7%,-3%,3%,-1%,12%
O=C1NC(=O)N(c2ccccc2)C(=O)/C1=C/c1ccc(Sc2ccccc2)o1,8%,2%,u,3%,11%,-19%
COCCCn1c(N)c(C(=O)NCCC(C)C)c2nc3ccccc3nc21,23%,-3%,u,u,50µM*,u
Cc1ccc(S(=O)(=O)NCC(=O)OCC(=O)N2N=C(c3ccc(Cl)cc3)CC2c2ccco2)cc1C (stereo unspecified),-2%,10%,-14%,6%,3%,25%
Nc1ccc2cc(Br)ccc2c1,-6%,5%,-2%,-16%,-13%,4%
CCOP(=S)(OCC)Oc1cc(C)nc(C(C)C)n1,12%,-11%,-3%,22µM*,-5%,u
O=C1NC(=O)N(c2cccc(Cl)c2)C(=O)/C1=C\c1ccc(Sc2nc3ccccc3[nH]2)o1,-2%,1%,u,-3%,45µM*,u
O=C1NC(=S)N(c2ccccc2)C(=O)/C1=C/c1ccco1,21%,4%,u,-25%,20µM*,u
Cc1cccc(NP(=O)(Oc2ccccc2F)Oc2ccccc2F)c1,11%,6%,2%,u,-15%,10%
O=C1NC(=O)N(c2ccccc2F)C(=O)/C1=C/c1ccc(Sc2nc3ccccc3[nH]2)o1,14%,-1%,u,-1%,25µM*,u
CCOc1cccc(N2C(=O)/C(=C/c3ccco3)C(=O)NC2=S)c1,0%,2%,u,35%,u,0%
Oc1c(Cl)c(Cl)c(Cl)c(Cl)c1Cl,-32%,-5%,-1%,10µM*,-22%,-12%
Cc1nn(-c2ccccc2)c2c1P(=O)(O)/C(=C1\N(C)c3ccccc3C1(C)C)C=N2,-2%,-2%,u,-3%,-17%,u
Cc1c(S(=O)(=O)Nc2cccc(Cl)c2)c(=O)n(C)c(=O)n1C,4%,8%,u,-1%,-8%,11%
CCS(=O)(=O)Nc1ccc(C2=NN(C(=O)c3ccco3)C(c3ccc(Cl)o3)C2)cc1 (stereo unspecified),3%,13%,u,-1%,-11%,22%
CCN1/C(=C\C=C\C2=[N+](CC)c3ccccc3C2(C)C)C(C)(C)c2ccccc21,79µM*,50µM*,u,73%,94%,-20%
CCCOP(=O)(c1ccc(N(C)C)cc1)C(O)c1ccc(Cl)cc1Cl (stereo unspecified),2%,10%,-3%,u,-24%,12%

# Screens from PubChem.
